# Compounds without any hit were thinned out: in the full panel of roughly 83,000, 20% have a hit.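 Growth was measured after 48 h exposure to one concentration of compound in 96-well plates. Values under 10 count as active.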 Activity calls are given as the source filed them.
# Tested on: CCRF-CEM leukemia
# Experiment: NCI-60 one-dose screen, 48 h (100 = growth as untreated, 0 = no growth, -100 = all killed)
# Settings: 10 µM unless noted
row,Structure (SMILES),growth
1,COc1cc2c3c(c4c5ccccc5[nH]c4c2c(OC)c1OC)C(=O)N(O)C3=O,18% (inactive)
2,Cc1cc2nc3c4cc(O)ccc4n(CCN(C)C)c3nc2cc1C,9.31% (active)
3,Cc1csc(Nc2nc(-c3ccc(Cl)cc3)nc(C(Cl)(Cl)Cl)n2)n1,90% (inactive)
4,Cc1cc(C)nc(NC(N)=NCCc2ccccc2)n1,45.3% (inactive)
5,COc1cc(-c2c(C#N)c(-c3cccs3)nc3c2c(-c2ccccc2)nn3-c2ccccc2)ccc1O,83.2% (inactive)
6,CN1CCN(c2ccc3nc(-c4[nH]ncc4Nc4ncnc5c4OCCCN5)[nH]c3c2)CC1,-25.7% (active)
7,COC(=O)[C@]12CC[C@@H](C)[C@H](C)[C@@H]1C1=CC[C@@H]3[C@@]4(C)C[C@@H](O)[C@H](O)[C@@](C)(CO)C4=CC[C@@]3(C)[C@]1(C)CC2,-33.6% (active)
8,O=C(NO)c1ccc(Cn2c(=O)n(-c3ccccc3)c(=O)c3ccccc32)cc1,2% (active)
9,COC(=O)[C@]12CC[C@@H](C)[C@H](C)[C@@H]1C1=CC(=O)[C@@H]3[C@@]4(C)C[C@@H](O)[C@H](O)[C@@]5(C)COC(=C45)C[C@@]3(C)[C@]1(C)CC2,59.7% (inactive)
10,Cn1cc(-c2csc(-c3cn(CCN)c4ccc(F)cc34)n2)c2cccnc21,34.3% (inactive)
11,CN(C)CCCCC(C(=O)CBr)(c1ccccc1)c1ccccc1,5.74% (active)
12,CC/C=C\C[C@H]1CC=C2C(=O)C=C[C@@H]2CC=CCCCC(=O)O[C@@H](CCCCC)CC=C2C(=O)C=C[C@@H]2CC=CCCCC(=O)O[C@@H](CCCCC)CC=C2C(=O)C=C[C@@H]2CC=CCCCC(=O)O[C@@H](CCCCC)CC=C2C(=O)C=C[C@@H]2CC=CCCCC(=O)O1,9.35% [7.9 µM] (active)
